Laboratory results: the supplement of paper PMC9337992
± gives the standard deviation of the averaged measurements.

The compounds below were run on MDAMB231 (assay: cell proliferation (confluence) relative to DMSO control; higher = less growth inhibition). Settings: 5 uM; 6 d.
Experimental: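 Epigenetic chemical probe screen: 15 TNBC cell lines, 500 cells per well in 384-well plates, treated with 5 uM of each of 36 SGC probes for 6 d. Confluency was imaged by IncuCyte ZOOM and normalised to DMSO control wells. Four replicate wells per compound.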

SMILES	cell proliferation [%]
CCOC(=O)CCNc1cc(N2CCc3ccccc3CC2)nc(-c2cccnc2)n1	98.88 ± 0.33
CN(C)[C@H]1CN(C2CCc3cccc(F)c32)C[C@@H]1c1ccc(N2CCN(S(C)(=O)=O)CC2)cc1 (some centres not stated)	99.19 ± 0.27
COc1ccc(CCc2nc3cc(-c4c(C)noc4C)ccc3n2C[C@H](C)N2CCOCC2)cc1Cl	90.9 ± 1.5
CC(C)N(CCCNC(=O)Nc1ccc(C(C)(C)C)cc1)C[C@H]1O[C@@H](n2cc(Br)c3c(N)ncnc32)[C@H](O)[C@@H]1O	99.63 ± 0.16
O=C([C@@H](Cc1cccc(C(F)(F)F)c1)NS(=O)(=O)c1cc(F)c2c(c1)CCNC2)N1CCCC1	87 ± 14
CCCc1cc(C)[nH]c(=O)c1CNC(=O)c1cc(-c2ccnc(N3CCN(C)CC3)c2)cc2c1cnn2C(C)C	99.683 ± 0.051
Cc1nnc2c3ccccc3c(N[C@@H](C)[C@H](c3ccccc3)N(C)C)nn12 [L-moses]	88.6 ± 8.2
CC(C)Oc1ccc(-c2c[nH]cc2CN(C)CCN)cc1	46.8 ± 5.9
CCOC(=O)CCNc1cc(N2CCc3ccccc3CC2)nc(-c2ccccn2)n1	31.7 ± 7.8
COc1cc(-c2cn(C)c(=O)c3cnccc23)c(OC)cc1CN(C)C	96.6 ± 1.5
CCC(=O)N1CCOc2c(cc(-c3ccc(OC)c(OC)c3)cc2OC[C@H]2CCCN(C)C2)C1	79.2 ± 5.1
O=C(NCC(=O)N1CCCC1)Nc1ccc2cnccc2c1	81.5 ± 7.2
CCN(C(=O)CO)[C@H]1CN(/C(=N\C#N)Nc2cccc(OC(F)F)c2)N=C1c1ccc(Cl)c(Cl)c1	98.31 ± 0.72
CCn1cc(-c2cccc(C(F)(F)F)c2)c2sc(C(=N)NC3CCS(=O)(=O)CC3)cc2c1=O	89.7 ± 4
COc1cc2c(cc1OCCCN1CCCC1)N=C(N)C21CCC1	96 ± 1.6
Clc1cc2c(NC3CCCC3)nnc(-c3ccncc3)c2cc1Cl	98.72 ± 0.35

SMILES	cell proliferation [%]
CCCc1cc(C)n(C)c(=O)c1CN(C)C(=O)c1cc(-c2ccc(N3CCN(C(C)C)CC3)nc2)cc2c1cnn2C(C)C	99.29 ± 0.32
Cn1cc(CCn2cnc(-c3cnn(C)c3)c2-c2ccc(C#N)cc2)cn1	96.4 ± 3.1
CCCOc1ccn2c(C(C)=O)cc(-c3ccccc3S(C)(=O)=O)c2c1	96.7 ± 2.7
COc1cc2c(NC3CCN(C(C)C)CC3)nc(C3CCCCC3)nc2cc1OCCCN1CCCC1	99.05 ± 0.52
COc1c(C)cc(NC(=O)c2nn(Cc3ccc(F)cc3)c3c2CN(C(=O)c2ccc[nH]2)C[C@]3(C)C(N)=O)cc1C	95.7 ± 2.2
CC(C)Oc1ccc(-c2c[nH]cc2CN(C)CCO)cc1	86.1 ± 7.1
O=C(c1ccc(C(=O)N2CCC(N3CCCC3)CC2)c(Nc2ccccc2)c1)N1CCC(N2CCCC2)CC1	99.13 ± 0.17
O=C(NC[C@H](O)CN1CCc2ccccc2C1)c1ccnc(NC2CCC2)c1	45 ± 5.1
CNCCN1CCC(OCc2ccccc2)CC1	82 ± 5.4
COc1cc(C#N)ccc1S(=O)(=O)Nc1ccc2c(c1)cc(C)c(=O)n2C	95.9 ± 4.5
O=C(/C=C/N1C[C@H]2C[C@@H]1CN2c1ccccn1)c1ccccc1O	99.17 ± 0.39
CCCc1cc(C)[nH]c(=O)c1CNC(=O)c1cc(-c2ccc(N3CCN(C(C)C)CC3)nc2)cc2c1cnn2C(C)C	57.1 ± 6.4
CC[C@H](C)n1cc(C)c2c(C(=O)NCc3c(C)cc(C)[nH]c3=O)cc(-c3ccc(N4CCNCC4)nc3)cc21	98.5 ± 1.6
COc1ccccc1S(=O)(=O)Nc1ccc2c(c1)CN(C)C(=O)N2	67.9 ± 8.3
Cc1cc(=O)n(C)c2cc(N3C(=O)CC[C@H](NS(=O)(=O)CC(C)C)[C@H]3c3ccc(Cl)cc3)ccc12	95.9 ± 3.5
COc1ccccc1C(=O)Nc1cc2c(cc1N1CCCC1)n(C)c(=O)n2C	91.8 ± 5.7
